Assay outcomes: PubChem, National Center for Advancing Translational Sciences (NCATS)
This is a sample that favours compounds with a hit; in the whole collection about 9.2% have one here.
SMN2 splice up: qHTS Assay for Enhancers of SMN2 Splice Variant Expression. AID 1458, 2008. actives 2.8% (n = 210,000). Potency, µM (titrated, usually from 46.1 µM), inactives show at the top dose activity change, positive = activation, most hits filed as activators. HEK293 SMN2-luciferase splicing reporter, luminescence, 30-36 h; also: % of control where 0% means no effect; nearly all actives have a fitted effect of over 55% in size
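HEK293 cells carry an SMN2 minigene-luciferase reporter in which exon 7 inclusion puts luciferase in frame. Cells were seeded at 2000 cells/well, attached for 10-12 hours, then exposed to compounds for 30-36 hours at 37C before ONE-Glo luminescence.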
FLuc counter: qHTS profiling assay for firefly luciferase inhibitor/activator using purifed enzyme and Km concentrations of substrates (counterscreen for miR-21 project). Luciferin 4-monooxygenase (Photinus pyralis), P08659. purified FLuc, Km substrates, luminescence inhibition. Potency, µM (highest dose often 57.5 µM), without a hit: top-dose activity change, negative = inhibition, usual class: inhibitors. actives 6.9% (n = 360,000). AID 588342, 2011;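 also: plate controls were vehicle for no effect and reference inhibitor for full effect; nearly all actives have a fitted effect of over 55% in size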
Target sequence (P08659 whole entry, looked up): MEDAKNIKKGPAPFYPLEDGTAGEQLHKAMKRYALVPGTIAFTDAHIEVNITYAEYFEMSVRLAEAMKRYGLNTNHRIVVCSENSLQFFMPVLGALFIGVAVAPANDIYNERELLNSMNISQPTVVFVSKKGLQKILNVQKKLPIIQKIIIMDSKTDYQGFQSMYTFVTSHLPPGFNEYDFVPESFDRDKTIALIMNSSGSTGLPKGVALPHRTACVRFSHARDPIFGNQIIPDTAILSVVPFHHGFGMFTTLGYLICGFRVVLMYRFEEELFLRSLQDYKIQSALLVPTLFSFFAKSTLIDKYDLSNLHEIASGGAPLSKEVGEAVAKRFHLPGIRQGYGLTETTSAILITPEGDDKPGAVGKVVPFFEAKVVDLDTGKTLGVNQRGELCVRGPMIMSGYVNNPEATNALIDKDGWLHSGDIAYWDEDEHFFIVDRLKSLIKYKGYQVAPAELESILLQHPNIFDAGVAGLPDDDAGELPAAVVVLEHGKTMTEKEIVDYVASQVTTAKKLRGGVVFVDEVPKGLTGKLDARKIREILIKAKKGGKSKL
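Purified P. pyralis luciferase, 10 nM final, with Km-level 10 uM D-luciferin and 10 uM ATP in 50 mM Tris acetate pH 7.5, 10 mM Mg acetate, 0.01% Tween-20, 0.05% BSA; 6-point qHTS titration about 60 µM downward; luminescence read.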
Rab9 promoter act: qHTS Assay for Rab9 Promoter Activators. Huh7 Rab9 promoter-luciferase reporter, luminescence, 24 h. Potency, µM (doses to about 9.22 µM), inactives show at the top dose activation, negative = inhibition, actives largely listed as activators. actives 2.8% (n = 320,000). AID 485297, 2010; also: % of control where 0% means no effect; nearly all actives have a fitted effect of over 60% in size
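Luminescence read-out: Huh7 cells stably expressing Rab9-luciferase, treated 24 h with compound at 37 °C, then lysed with luciferase reagent for 10 min at ambient before reading.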
NPC1 promoter act: qHTS Assay for NPC1 Promoter Activators; AID 485313, 2010; Potency, µM (doses to about 9.22 µM), for inactives: top-dose activation, hits mostly activators; actives 2.4% (n = 320,000); Huh7 NPC1 promoter luciferase reporter, 24 h; also: % of control where 0% means no effect; nearly all actives have a fitted effect of over 60% in size
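Luminescence read-out of NPC1 promoter-driven luciferase in stably transfected Huh7 cells; compounds delivered in DMSO and left 24 h at 37C, 5% CO2, qHTS titration format.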
ELG1 DNA repair: qHTS screen for small molecules that inhibit ELG1-dependent DNA repair in human embryonic kidney (HEK293T) cells expressing luciferase-tagged ELG1; HEK293T ELG1-luciferase reporter, luminescence, 16 h; DNA damage induced by 5-fluorouridine; Potency, µM (series often up to 46.1 µM), without a hit: at the highest dose activity change, negative = inhibition, hits mostly inhibitors; actives 2.3% (n = 330,000); also: % is scaled to controls: 0 for no effect and ±100 for the full control effect; nearly all actives have a fitted effect of over 55% in size
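Luminescence from the luciferase reporter, measured 30 min after ONE-Glo reagent at room temperature, was the read-out. Beforehand, 2,000 cells per well were exposed for 16 hr at 37 °C to 5-fluorouridine together with compound or vehicle.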
ELG1 genotoxic: qHTS screen for small molecules that induce genotoxicity in human embryonic kidney (HEK293T) cells expressing luciferase-tagged ELG1; Potency, µM (series often up to 46 µM), without a hit: at the top dose activity change, positive = activation, hits mostly activators; AID 504466, 2011; actives 1.3% (n = 330,000); HEK293T ELG1-luciferase reporter, luminescence, 16 h; also: % of control where 0% means no effect; nearly all actives have a fitted effect of over 60% in size
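HEK293T cells expressing luciferase-tagged ELG1 were exposed to compound or DMSO vehicle for 16 hr at 37 °C and 5% CO2. Luciferase activity was then measured with ONE-Glo after 30 min at room temperature.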
* = called active by the depositor; ? = inconclusive; . = no result given; [ ] = remark or other dose. Calls follow the shape of the dose curve; as a rule, active = well fitted curve in the direction sought with a large enough effect; inconclusive = small, poorly fitted or top-dose-only effect, or another doubt; inactive = no such curve, though single readings can be large; an effect the other way counts as inactive or inconclusive. Potency is read from the fitted curve at half-maximal effect.

SMILES	SMN2 splice up	FLuc counter	Rab9 promoter act	NPC1 promoter act	ELG1 DNA repair	ELG1 genotoxic
O=C(CN1C(=O)C2CCCCN2c2ccc(C(=O)N3CCCC3)cc21)NCc1cccc(Cl)c1 (stereo not drawn)	.	-10%	.	.	.	.
S=C(Nc1ccc(Cl)cc1)c1nc2ccccc2[nH]1	14µM*	3.8µM*	1.8µM*	3.2µM*	?	10%
CCOC(=O)C1=C(COC(=O)/C=C/c2ccccc2Cl)NC(=O)NC1C (stereo not drawn)	.	27µM*	27%	3%	?	?
Cc1cccc(NC2=C(NCCO)C(=O)c3ccccc3C2=O)c1	-19%	-19%	11%	12%	13%	-1%
NC(=O)c1ccccc1NC(=O)COc1ccc2c(c1)OCO2	.	4.8µM*	3.5µM*	2.5µM*	?	?
Cc1ccc(-c2nn(-c3ccc(F)cc3)cc2C(=O)NCC2CCCO2)cc1 (stereo not drawn)	.	11µM*	10%	-8%	-9%	-9%
COc1cccc(S(=O)(=O)NCc2ccc(C(=O)N3CCN(C)CC3)cc2)c1	.	-1%	2%	6%	5%	1%
O=C(NC(=O)c1ccc(F)cc1F)Nc1ccc(Cl)cc1	.	-10%	2.2µM*	?	?	13%
O=c1cccccc1NN=C1CCCCC1	.	12µM*	10%	12%	?	17%
COc1c(C)cc(Br)cc1C(=O)Nc1cccc(-c2nc3ncccc3o2)c1	-24%	-7%	1%	0%	18µM*	-10%
CC1CCN(C(=O)c2ccc3c(c2NCCO)C(=O)c2ccccc2C3=O)CC1	24%	-19%	-5%	1%	?	-14%
COc1cccc(-n2c(SCC(N)=O)nc3c(oc4ccccc43)c2=O)c1	7%	-9%	.	.	.	.
Cc1noc(C)c1-c1ccc2ncnc(NCc3ccccc3)c2c1	2.8µM*	.	.	.	.	.
Cc1cc(C(=O)NC2CCCc3c2cnn3-c2cccc(C)c2C)n(C)n1 (stereo not drawn)	.	7%	-27%	-34%	-4%	0%
O=C(c1ccc2oc(CCCc3ccccc3)nc2c1)N1CCCCC1CO (stereo not drawn)	.	24µM*	6.3µM*	4.5µM*	?	?
CCOC(=O)c1sc(NC(=O)c2ccc(S(=O)(=O)N3CCOCC3)cc2)nc1-c1ccccc1	-40%	1%	-1%	-1%	26µM*	-8%
CCOC(=O)c1cnc2ccc(C)cc2c1Sc1ccccc1	-8%	?	1%	2%	?	20%
O=C(COC(=O)c1cccnc1Cl)Nc1ccc2c(c1)OCCO2	5%	8.5µM*	-2%	-2%	-7%	7%
Cc1ccc(NC(=O)CN(C)CC(=O)Nc2c(C)cccc2C)c(Br)c1	-12%	1%	-2%	-1%	7.3µM*	-11%
Cc1ccc(S(=O)(=O)N2CCCC2C(=O)Nc2ccc(Br)cc2)cc1 (stereo not drawn)	-88%	-1%	.	.	.	.
CN(C)c1ccc(NC(=O)C(=O)C2C(=O)Nc3ccccc32)cc1 (stereo not drawn)	.	11µM*	21%	24%	?	?
CCc1nnc(NC(=O)CSc2ncc(-c3ccccc3)n2C)s1	-19%	?	29%	7%	?	18µM*
O=C(c1nn2c(C(F)(F)F)cc(-c3cccs3)nc2c1Br)N1CCCc2ccccc21	-45%	-18%	-5%	-16%	?	5%
CCCCNc1c2c3c(cccc3n(C)c1=O)C(=O)c1ccccc1-2	-51%	3%	-7%	-8%	16µM*	-6%
Cc1onc(-c2ccccc2)c1C(=O)NC(=S)NNC(=O)c1ccncc1	6%	0%	-5%	0%	0%	-1%
